Experiment in all cases: NCI-60 one-dose screen, 48 h (100 = growth as untreated, 0 = no growth, -100 = all killed)
For one experiment, the system named is RPMI-8226 leukemia. As to conditions: 10 µM unless noted.
The next experiment relates to OVCAR-8 ovarian. As to conditions: 10 µM unless noted.
For the next experiment, the system named is OVCAR-5 ovarian. The note with it: 10 µM unless noted.
For a further experiment, the system named is OVCAR-4 ovarian. As to conditions: 10 µM unless noted.
A further experiment deals with SK-OV-3 ovarian. The note with it: 10 µM unless noted.
A further experiment relates to OVCAR-3 ovarian. The note with it: 10 µM unless noted.
For another experiment, the system named is HS 578T breast. The note with it: 10 µM unless noted.
A further experiment has as its system NCI/ADR-RES ovarian. The note with it: 10 µM unless noted.
Another experiment has as its system T-47D breast. As to conditions: 10 µM unless noted.
For the next experiment, the system named is BT-549 breast. The note with it: 10 µM unless noted.
A further experiment concerns MDA-MB-435 melanoma. The note with it: 10 µM unless noted.
A further experiment concerns SW-620 colon. As to conditions: 10 µM unless noted.
Another experiment relates to MCF7 breast.
The next experiment deals with HCT-116 colon. As to conditions: 10 µM unless noted.
For another experiment, the system named is HCC-2998 colon. As to conditions: 10 µM unless noted.
A further experiment has as its system KM12 colon. The note with it: 10 µM unless noted.
In the next experiment the test system is IGROV1 ovarian. The note with it: 10 µM unless noted.

The structures appear in SMILES notation. Several values for one entry are separate records, joined by “and”; a condition that tells them apart may be missing. Equal entries are not always repeated. This is part of a sample that, as a whole, favours compounds with a hit. Of some 83,000 tested, about 20% had one in any assay.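 Assay: single dose, 48 h. Readout: percent growth (0 = no net growth; negative = cell death). Active: <10.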 Values without a mark were called inactive. Activity calls are given as the source filed them.

Take `COc1ccc(-c2cnnn2-c2cc(OC)c3c(c2)OCO3)cc1`: the growth was 9.18% (active) with RPMI-8226 leukemia; 13.1% in the experiment on OVCAR-8 ovarian; 45.1% in the experiment on OVCAR-5 ovarian; 64.7% in the experiment on OVCAR-4 ovarian; -1.59% (active) in the experiment on SK-OV-3 ovarian; -37.5% (active) in the experiment on OVCAR-3 ovarian. The growth was 5.54% (active) with HS 578T breast; 12.1% in the experiment on NCI/ADR-RES ovarian; 50.3% in the experiment on T-47D breast; 34.8% in the experiment with BT-549 breast; -57.5% (active) with MDA-MB-435 melanoma; 26.5% with SW-620 colon. In addition, the growth with MCF7 breast (10 µM unless noted) is 17.8%; with HCT-116 colon it was 13.6%; in the experiment with HCC-2998 colon it was -2.25% (active); with KM12 colon, 11.8%.
With `COc1ccc2c(c1)nc(N)c1c3ccccc3cn21`, the growth was 80.3% in the experiment with RPMI-8226 leukemia; 87.8% with OVCAR-8 ovarian; 113% in the experiment on OVCAR-5 ovarian; 95.6% in the experiment with OVCAR-4 ovarian; 85.6% in the experiment with SK-OV-3 ovarian; 73.1% in the experiment with IGROV1 ovarian. Also, the growth is 79.3% with OVCAR-3 ovarian; 69.1% with NCI/ADR-RES ovarian; 70.7% with T-47D breast; 88.4% with BT-549 breast; 2.56% (active) in the experiment on MDA-MB-435 melanoma; 56.8% in the experiment with SW-620 colon. The growth with MCF7 breast (10 µM unless noted) is 44.8%; with HCT-116 colon, 59.1%; in the experiment on HCC-2998 colon, 103%; in the experiment with KM12 colon it was 63%.
On to `Cn1cc(-c2csc(-c3cn(C)c4ncccc34)n2)c2cc(F)cnc21`, for which the growth with RPMI-8226 leukemia was 70.1%; in the experiment on OVCAR-8 ovarian, 80.8%; in the experiment on OVCAR-5 ovarian, 91.3%; with OVCAR-4 ovarian, 93.5%; in the experiment with SK-OV-3 ovarian it was 107%; in the experiment on IGROV1 ovarian, 84%. In addition, the growth in the experiment with OVCAR-3 ovarian is 108%; with NCI/ADR-RES ovarian it was 46.9%; in the experiment on T-47D breast, 52.2%; in the experiment on BT-549 breast, 85.7%; in the experiment with MDA-MB-435 melanoma, 8.5% (active); with SW-620 colon, 61.7%. Besides, the growth in the experiment with MCF7 breast (10 µM unless noted) is 58%; in the experiment with HCT-116 colon, 72.5%; in the experiment with HCC-2998 colon, 77.3%; in the experiment with KM12 colon, 60.7%.
Regarding `COc1cc2cn3c4ccc(O)cc4nc(N)c3c2cc1OC`, the growth was 19.9% in the experiment on RPMI-8226 leukemia; 29.6% in the experiment with OVCAR-8 ovarian; 45.3% in the experiment on OVCAR-5 ovarian; 38.7% in the experiment with OVCAR-4 ovarian; 27.2% in the experiment with SK-OV-3 ovarian; 33.9% with IGROV1 ovarian. Besides, the growth in the experiment on OVCAR-3 ovarian is 1.25% (active); in the experiment on NCI/ADR-RES ovarian, 42.4%; in the experiment on T-47D breast it was 12.5%; in the experiment on BT-549 breast, 20.6%; with MDA-MB-435 melanoma it was 12.4%; in the experiment on SW-620 colon it was 26.1%. Also, the growth is 6.3% (active) in the experiment with MCF7 breast (10 µM unless noted), -50.7% (active) with HCT-116 colon, 27.2% in the experiment on HCC-2998 colon and 37.9% in the experiment with KM12 colon.
`c1ccc2c(c1)[nH]c1c2cc[n+]2cc3c(cc12)CCCC3`: the growth in the experiment with RPMI-8226 leukemia was 32.6%; with OVCAR-8 ovarian it was 10.7%; with OVCAR-5 ovarian, 48.1%; with OVCAR-4 ovarian it was 38.9%; in the experiment on SK-OV-3 ovarian, 23.4%; in the experiment with IGROV1 ovarian, 66.4%. Also, the growth was 20.9% in the experiment on OVCAR-3 ovarian; 97.7% with NCI/ADR-RES ovarian; -13.8% (active) in the experiment with T-47D breast; 72.7% with BT-549 breast; 11.5% with MDA-MB-435 melanoma; 20.7% in the experiment with SW-620 colon. For the same compound, the growth is -13.9% (active) in the experiment on MCF7 breast (10 µM); -78.5% (active) and -87.5% (active) in the experiment on MCF7 breast (100 µM); 14.7% in the experiment with HCT-116 colon; 24.6% in the experiment with HCC-2998 colon; 26.4% with KM12 colon.
For the compound `CCN(CC)CCNc1ccc(Cl)cc1Cl`, the growth with RPMI-8226 leukemia is 109%; with OVCAR-8 ovarian, 98.2%; in the experiment with OVCAR-5 ovarian, 124%; with OVCAR-4 ovarian it was 117%; in the experiment on SK-OV-3 ovarian it was 92.5%; in the experiment with IGROV1 ovarian, 110%. Further, the growth is 109% with OVCAR-3 ovarian; 108% with HS 578T breast; 98.6% with T-47D breast; 111% in the experiment with MDA-MB-435 melanoma; 104% with SW-620 colon; 107% in the experiment with MCF7 breast (10 µM unless noted). Also, the growth was 96.8% in the experiment on HCT-116 colon, 97.4% with HCC-2998 colon and 110% in the experiment with KM12 colon.
For the compound `COc1ccc2c(c1)nc(N)c1c3cc(C)c(C)cc3cn21`, the growth in the experiment on RPMI-8226 leukemia was 81.1%; in the experiment on OVCAR-8 ovarian, 82.3%; in the experiment with OVCAR-5 ovarian, 111%; with OVCAR-4 ovarian, 78.5%; in the experiment with SK-OV-3 ovarian it was 86.8%; with IGROV1 ovarian it was 77.2%. Further, the growth is 70.6% in the experiment on OVCAR-3 ovarian; 63.8% with T-47D breast; 94.5% in the experiment with BT-549 breast; -18% (active) in the experiment on MDA-MB-435 melanoma; 41.9% in the experiment with SW-620 colon; 16.3% in the experiment on MCF7 breast (10 µM unless noted). Further, the figures for the growth in the experiment on HCT-116 colon, in the experiment with HCC-2998 colon and with KM12 colon were 49.6%, 85.9% and 46.8%, respectively.
Turning to `COc1ccc(-c2c3c(nn2-c2ccc(N)cc2)CCc2cnoc2-3)cc1OC`, the growth in the experiment on RPMI-8226 leukemia was 60%; in the experiment on OVCAR-8 ovarian, 65%; in the experiment with OVCAR-5 ovarian, 94.1%; in the experiment with OVCAR-4 ovarian, 102%; with SK-OV-3 ovarian it was 124%; in the experiment with IGROV1 ovarian, 97.6%. For the same compound, the growth in the experiment with OVCAR-3 ovarian is 83.1%; in the experiment on NCI/ADR-RES ovarian, 77.6%; in the experiment on T-47D breast, 97%; with BT-549 breast it was 81.4%; with MDA-MB-435 melanoma it was 94.8%; with SW-620 colon, 97.6%. Further, the growth with MCF7 breast (10 µM unless noted) is 94.1%; in the experiment on HCT-116 colon, 84.4%; in the experiment on HCC-2998 colon, 98.4%; with KM12 colon, 82.1%.
For `COc1ccc2c(c1)[nH]c(=O)c1c3cc(OC)c(OC)cc3cn21`, the growth in the experiment on RPMI-8226 leukemia was -72.3% (active); in the experiment with OVCAR-8 ovarian it was 16%; in the experiment with OVCAR-5 ovarian, 49.4%; in the experiment on OVCAR-4 ovarian it was 44.2%; in the experiment with SK-OV-3 ovarian, 40.2%; in the experiment with IGROV1 ovarian, -9.03% (active). Besides, the growth with NCI/ADR-RES ovarian was 14.8%; in the experiment on T-47D breast it was 74.1%; with BT-549 breast it was 10.5%; with MDA-MB-435 melanoma it was -20.3% (active); with SW-620 colon, 31.7%; in the experiment on MCF7 breast (10 µM unless noted) it was 17.5%. Further, the growth is -18.8% (active) in the experiment with HCT-116 colon, 25.8% with HCC-2998 colon and -33% (active) in the experiment with KM12 colon.

(Values after PubChem BioAssay (NCI).)
